Assay outcomes: PubChem, several laboratories
FBA Mtb inh = Mtb FBA enzyme inhibitors, primary screen, biochemical, fluorescence, strain H37Rv | purified M. tuberculosis FBA, fluorescence read-out | inhibition, % at 1 µM | actives 2.3% (n = 360,000) | AID 588726, 2011; in the data active means inhibition above about 27%
Target sequence (P9WQA3 whole entry, looked up): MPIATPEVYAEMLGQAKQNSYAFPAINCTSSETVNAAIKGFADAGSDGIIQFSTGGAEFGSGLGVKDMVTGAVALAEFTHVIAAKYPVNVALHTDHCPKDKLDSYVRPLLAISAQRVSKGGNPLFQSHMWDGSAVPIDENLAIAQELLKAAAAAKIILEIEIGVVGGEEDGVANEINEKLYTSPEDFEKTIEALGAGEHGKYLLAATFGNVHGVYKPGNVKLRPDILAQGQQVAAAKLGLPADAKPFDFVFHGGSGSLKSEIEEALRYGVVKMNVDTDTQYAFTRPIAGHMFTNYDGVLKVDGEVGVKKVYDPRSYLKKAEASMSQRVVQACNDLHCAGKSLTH
GDH-TPI counter-1 = GDH-TPI coupling enzyme inhibitors, primary screen, artefact control for M. tuberculosis FBA inhibitor project, biochemical, absorbance, full deck; GDH-TPI coupled enzyme counterscreen, NADH absorbance; inhibition, % at 4.8 µM; actives 1.2% (n = 360,000); AID 588335, 2011; in the data active means inhibition above about 30%
TcdB GH inh = TcdB glycohydrolase inhibitors, primary screen, biochemical, single point, plate reader | inhibition, % at 9.99 µM | actives 0.24% (n = 350,000) | Toxin B (Clostridioides difficile), P18177 | TcdB glycohydrolase enzymatic assay
Y pestis TopoI = Yersinia pestis topoisomerase I inhibitors, primary screen, biochemical, cleavage product accumulation, plate reader, single point. activity, % at 10 µM. Y. pestis Topo-I cleavage product accumulation. DNA topoisomerase I (Yersinia pestis CO92). actives 0.064% (n = 360,000); in the data active means activity above about 50%, passing the limit was not always enough
PrPC TRFRET = inhibitors of human cell surface prion protein PrPC, primary screen, cell-based, TR-FRET | inhibition, % at 13.8 µM | TR-FRET read-out | AID 720596, 2013 | actives 0.43% (n = 370,000); in the data active means inhibition above about 24%
Mtb FBA confirm = M. tuberculosis aldolase blockers, biochemical, fluorescence, strain H37Rv, confirmation | actives 78% (n = 5,600) | shares compounds with FBA Mtb inh | purified M. tuberculosis FBA, fluorescence read-out | inhibition, % at 1 µM; in the data active means inhibition above about 27%
GDH-TPI counter-2 = GDH-TPI coupling enzyme inhibitors, artefact control for M. tuberculosis FBA inhibitor project, biochemical, fluorescence, high throughput; shares compounds with FBA Mtb inh; GDH-TPI coupled enzyme counterscreen; inhibition, % at 1 µM; actives 81% (n = 5,600)
Numbers stand for hits; . = inactive; / = not tested or not shown; + = active, no number. Compounds with a hit are over-represented: about 3.2% of the library has one in this group of screens. Unless noted, no stated cut-off is given here; in the data, active means inhibition above about 10%; inactive means the rest.

SMILES	FBA Mtb inh	GDH-TPI counter-1	TcdB GH inh	Y pestis TopoI	PrPC TRFRET	Mtb FBA confirm	GDH-TPI counter-2
Cc1ccc2cc3cc(C(=O)NCCCN4CCc5ccccc5C4)oc3nc2c1	69.8	34.7	/	.	.	183.7	133.8
CCCCCn1c(=N)c(S(=O)(=O)c2ccc(Br)cc2)cc2c(=O)n3cccc(C)c3nc21	.	.	.	.	.	/	/
C[C@@H]1CCCCO[C@@H](CN(C)C(=O)c2ccccc2)[C@@H](C)CN([C@@H](C)CO)C(=O)c2cc(NC(=O)Nc3ccc(F)cc3)ccc2O1	/	/	.	/	/	/	/
N#C/C(=C\c1cccs1)Sc1nc2ccccc2s1	101	.	/	.	.	.	.
Cc1noc(C)c1S(=O)(=O)N(C)C[C@@H]1Oc2c(cccc2N(C)C)C(=O)N([C@@H](C)CO)C[C@H]1C	/	/	.	/	/	/	/
CCOC(=O)C(C)Oc1cc(C)cc2oc(=O)c3c(c12)CCCC3 (stereo unspecified)	75.3	.	/	.	.	65.3	61.5
C[C@H]1CN([C@@H](C)CO)C(=O)c2cc(C3=CCCC3)cnc2O[C@@H]1CN(C)C(=O)NC1CCCC1	/	/	.	/	/	/	/
CCCNC(=O)N1[C@H](CNC(=O)c2ccccc2)[C@@H](c2ccccc2)[C@@H]1CO	/	/	.	/	/	/	/
CCC(=O)c1c[nH]c(C(=O)NCc2cccc(C(F)(F)F)c2)c1	79.2	.	.	.	.	+	+
O=c1nc(-c2ccccc2)n(-c2ccc(Cl)cc2)[nH]1	28	.	.	.	.	128	105
Cc1noc(C)c1S(=O)(=O)Nc1ccc2c(c1)C(=O)N([C@H](C)CO)C[C@@H](C)[C@@H](CN(C)Cc1ccccc1)O2	/	/	.	/	/	/	/
CNC(=O)C[C@@H]1CC[C@@H]2[C@H](COC[C@H](O)CN2C(=O)c2ccccn2)O1	/	/	.	/	/	/	/
C/C(=N\Nc1nnc2c3ccccc3n(C)c2n1)c1ccc(C)o1	.	.	/	.	.	/	/
O=C(Cc1ccc(Cl)cc1)Nc1ccc(-c2nnc(-c3ccco3)o2)cc1	59	.	/	.	.	38	31
CCOc1ccc(/C=N/NC(=O)c2ccc(Cn3cc(Br)cn3)o2)cc1	.	.	.	.	.	/	/
O=C(O)/C=C\C(=O)Nc1ccccc1C(=O)NC1CCCCC1	52	.	.	.	.	.	.
CCCc1cc(=O)oc2c(C)c(OCC(=O)N3CCC[C@@H]3C(=O)O)ccc12	43	.	.	.	.	55	45
COc1ccc(NC(=O)Nc2ccc3c(c2)C(=O)N([C@H](C)CO)C[C@H](C)[C@H](CN(C)C(=O)Nc2ccccc2)O3)cc1	/	/	.	/	/	/	/
CCOC(=O)c1cc2c(=O)n3ccccc3nc2n(C(C)C)c1=NC(=O)c1c(-c2c(F)cccc2Cl)noc1C	.	.	/	.	.	/	/
Cc1ccc(CNC(=O)c2ccccc2NS(C)(=O)=O)cc1	38	.	/	.	.	+	+
O=C(CCc1nc2ccccc2[nH]1)Nc1ccccc1	.	.	/	.	.	/	/
COc1cccc(CN2[C@@H](CO)[C@@H]3c4ccccc4N(C(=O)c4ccncc4)C[C@@H]32)c1	/	/	.	/	/	/	/
CC1(C)Cc2c(C#N)c(N3CCOCC3)nc(Cc3ccccc3)c2CO1	35.3	.	/	.	.	64.8	51.9
COc1ccc(C=NNc2ccc(S(=O)(=O)Nc3ccccc3C(=O)O)cc2[N+](=O)[O-])c(OC)c1	.	.	.	.	/	/	/
CC1=C[C@@H]2c3cccc4[nH]cc(c34)C[C@H]2N(C)C1	82.0	.	.	.	.	51.8	49.2
SMILES	FBA Mtb inh	GDH-TPI counter-1	TcdB GH inh	Y pestis TopoI	PrPC TRFRET	Mtb FBA confirm	GDH-TPI counter-2
CC1=CC2=NC(=O)CC(C)(C(=O)N(CC(=O)NC3CCCC3)c3ccccc3F)N2C=C1 (stereo unspecified)	47	.	.	.	.	45	37
CO[C@H]1CC[C@H]2CCOc3c(C#N)cccc3C(=O)N(C)C[C@H](C)C(=O)N(C)C[C@@H]1O2	/	/	.	/	/	/	/
COc1ccc2nc(Nc3nc4cc5c(cc4s3)OCO5)sc2c1	57	.	/	.	.	+	+
CCOC(=O)c1cc2c(=O)n3ccccc3nc2n(C)c1=NC(=O)c1c(-c2c(F)cccc2Cl)noc1C	33	.	.	.	.	162	132
O=C(O)c1[nH]c2ccccc2c1NS(=O)(=O)c1ccc(F)cc1	.	.	.	.	.	/	/
Cc1noc(C)c1NC(=O)Nc1ccc2c(c1)CC(=O)N([C@@H](C)CO)C[C@@H](C)[C@@H](CN(C)C(=O)Nc1ccc(C(F)(F)F)cc1)O2	/	/	.	/	/	/	/
COc1cccc2cc(-c3n[nH]c(=S)n3C)oc12	42	.	.	.	.	.	.
O=C(O)CCNC(=O)COc1ccc2c3c(c(=O)oc2c1)CCCC3	66	.	.	.	.	40	35
CC(C)NC(=O)NCC[C@@H]1CC[C@H](NC(=O)CCN2CCCCC2)[C@@H](CO)O1	/	/	.	/	/	/	/
C[C@@H]1CCCCO[C@H](CN(C)C(=O)Nc2ccc3c(c2)OCO3)[C@H](C)CN([C@H](C)CO)C(=O)c2cc(N(C)C)ccc2O1	/	/	.	/	/	/	/
Cc1ccc2[nH]c(=O)c3cc(C(=O)NCCN4CCN(C)CC4)sc3c2c1	49	.	.	.	.	196	159
Cc1ccccc1C(=O)N1CCN(c2ccc(N3CCOCC3)nn2)CC1	37	.	.	.	.	56	43
CCc1cccc(NC(=S)Nc2cccc3ccccc23)c1	46	.	.	.	.	86	77
CO[C@@H]1CN(C)C(=O)c2cc(NC(=O)NC3CCCCC3)ccc2OC[C@@H](C)N(CC2CC2)C[C@H]1C	/	/	.	/	/	/	/
